Measured values: PubChem BioAssay AID1508601 (ICCB-Longwood Screening Facility, Harvard Medical School, 2020)
Values joined by “and” are separate entries in the source; they are usually repeats but may differ in a detail not shown here. Identical values can stand only once. Hit rate of the full screen: of about 5,700 compounds, about 85 (1%) were called active. No stated cut-off is given here; in the data, active means p53-positive nuclei above about 36% (passing the limit was not always enough); inactive means the rest. The entries come from a sample that favours actives as a whole.

Tests used:
[1] = nuclear p53 accumulation, HPV+ cells – imaging, p53-positive nuclei imaging, 24 h, 48 h (AID 1508601); conditions: 24/48 h
[2] = target: Cellular tumor antigen p53 (Homo sapiens) (UniProt P04637); assay: as above; conditions: 24/48 h, stronger effect = higher value
Cellular tumor antigen p53 (Homo sapiens), sequence (P04637 whole entry, looked up): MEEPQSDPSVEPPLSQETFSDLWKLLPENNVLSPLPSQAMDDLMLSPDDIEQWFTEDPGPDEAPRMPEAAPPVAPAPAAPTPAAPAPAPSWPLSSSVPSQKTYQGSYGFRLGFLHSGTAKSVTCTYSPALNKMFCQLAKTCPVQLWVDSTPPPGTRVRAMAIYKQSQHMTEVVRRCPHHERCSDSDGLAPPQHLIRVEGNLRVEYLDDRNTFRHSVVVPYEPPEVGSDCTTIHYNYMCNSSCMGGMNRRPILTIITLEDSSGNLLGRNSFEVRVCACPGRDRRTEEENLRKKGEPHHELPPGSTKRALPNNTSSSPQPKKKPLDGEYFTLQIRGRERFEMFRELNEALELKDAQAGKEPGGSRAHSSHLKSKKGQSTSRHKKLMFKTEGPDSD

[3] = measured here: cell number at 24 h, concentration not given here
[4] = measured here: cell number at 48 h, concentration not given here
[5] = measured here: p53 positive nuclei at 24 h, concentration not given here
[6] = measured here: cell number at 24 h, Library stock concentration: 80 uM
[7] = measured here: cell number at 24 h, Library stock concentration: 400 uM
[8] = measured here: cell number at 24 h, Library stock concentration: 2 mM
[9] = measured here: cell number at 24 h, Library stock concentration: 3.33 mM
[10] = measured here: cell number at 24 h, Library stock concentration: 10 mM
[11] = measured here: cell number at 48 h, Library stock concentration: 80 uM
[12] = measured here: cell number at 48 h, Library stock concentration: 400 uM
[13] = measured here: cell number at 48 h, Library stock concentration: 2 mM
[14] = measured here: cell number at 48 h, Library stock concentration: 3.33 mM
[15] = measured here: cell number at 48 h, Library stock concentration: 10 mM
[16] = Library stock concentration: 80 uM
[17] = Library stock concentration: 400 uM
[18] = Library stock concentration: 2 mM
[19] = Library stock concentration: 3.33 mM
[20] = Library stock concentration: 10 mM
[21] = measured here: p53 positive nuclei at 24 h, Library stock concentration: 80 uM
[22] = measured here: p53 positive nuclei at 24 h, Library stock concentration: 400 uM
[23] = measured here: p53 positive nuclei at 24 h, Library stock concentration: 2 mM
[24] = measured here: p53 positive nuclei at 24 h, Library stock concentration: 3.33 mM
[25] = measured here: p53 positive nuclei at 24 h, Library stock concentration: 10 mM

COc1cc(C(=O)NCc2ccc(OCCN(C)C)cc2)cc(OC)c1OC
nuclei count, normalised [1, 3]: 106%
nuclei count, normalised [1, 4]: 102%
p53-positive nuclei, normalised ([2]; concentration not given here): -0.214% (inactive)
p53-positive nuclei, normalised [2, 5]: -0.0679%

CC(C)C1C(=O)NC(CCCN=C(N)N)C(=O)NCC(=O)NC(CC(=O)O)C(=O)NC(Cc2ccccc2)C(=O)N1C (stereo not drawn)
nuclei count, normalised [1, 6]: 104%
nuclei count, normalised [1, 7]: 96.6%
nuclei count, normalised [1, 8]: 88.2%
nuclei count, normalised [1, 9]: 88.5%
nuclei count, normalised [1, 10]: 51.2%
nuclei count, normalised [1, 11]: 94.6%
nuclei count, normalised [1, 12]: 89.6%
nuclei count, normalised [1, 13]: 76.5%
nuclei count, normalised [1, 14]: 85.4%
nuclei count, normalised [1, 15]: 34.6%
p53-positive nuclei, normalised [2, 16]: 0.242% (inactive)
p53-positive nuclei, normalised [2, 17]: 0.104% (inactive)
p53-positive nuclei, normalised [2, 18]: -0.113% (inactive)
p53-positive nuclei, normalised [2, 19]: -0.0271% (inactive)
p53-positive nuclei, normalised [2, 20]: -0.0215% (inactive)
p53-positive nuclei, normalised [2, 21]: 0.00102%
p53-positive nuclei, normalised [2, 22]: -0.0368%
p53-positive nuclei, normalised [2, 23]: -0.0914%
p53-positive nuclei, normalised [2, 24]: -0.218%
p53-positive nuclei, normalised [2, 25]: -0.22%

CC(CCC(=O)O)C1CC[C@H]2[C@@H]3C(O)C[C@@H]4CC(O)CC[C@]4(C)[C@@H]3CC[C@]12C (stereo partly drawn)
nuclei count, normalised [1, 6]: 103%
nuclei count, normalised [1, 7]: 104%
nuclei count, normalised [1, 8]: 103%
nuclei count, normalised [1, 10]: 105%
nuclei count, normalised [1, 11]: 101%
nuclei count, normalised [1, 12]: 101%
nuclei count, normalised [1, 13]: 100%
nuclei count, normalised [1, 15]: 106%
p53-positive nuclei, normalised [2, 16]: 0.0117% (inactive)
p53-positive nuclei, normalised [2, 17]: -0.178% (inactive)
p53-positive nuclei, normalised [2, 18]: 0.0148% (inactive)
p53-positive nuclei, normalised [2, 20]: -0.147% (inactive)
p53-positive nuclei, normalised [2, 21]: 0.00498%
p53-positive nuclei, normalised [2, 22]: -0.109%
p53-positive nuclei, normalised [2, 23]: -0.106%
p53-positive nuclei, normalised [2, 25]: -0.11%

O=C(C=Cc1ccc(CN(CCO)CCc2c[nH]c3ccccc23)cc1)NO
nuclei count, normalised [1, 9]: 37.8%
nuclei count, normalised [1, 14]: 20.4%
p53-positive nuclei, normalised [2, 19]: 113% (active)
p53-positive nuclei, normalised [2, 24]: 94.4%

OCc1c[nH]c2ccccc12
nuclei count, normalised [1, 6]: 116%
nuclei count, normalised [1, 7]: 113%
nuclei count, normalised [1, 8]: 124%
nuclei count, normalised [1, 9]: 121%
nuclei count, normalised [1, 10]: 113%
nuclei count, normalised [1, 11]: 111%
nuclei count, normalised [1, 12]: 105%
nuclei count, normalised [1, 13]: 115%
nuclei count, normalised [1, 14]: 105%
nuclei count, normalised [1, 15]: 106%
p53-positive nuclei, normalised [2, 16]: -0.0881% (inactive)
p53-positive nuclei, normalised [2, 17]: 0.33% (inactive)
p53-positive nuclei, normalised [2, 18]: 0.0198% (inactive)
p53-positive nuclei, normalised [2, 19]: -0.0843% (inactive)
p53-positive nuclei, normalised [2, 20]: -0.042% (inactive)
p53-positive nuclei, normalised [2, 21]: -0.0144%
p53-positive nuclei, normalised [2, 22]: 0.188%
p53-positive nuclei, normalised [2, 23]: 0.151%
p53-positive nuclei, normalised [2, 24]: -0.374%
p53-positive nuclei, normalised [2, 25]: 0.0508%

O=C(O)CCCc1c[nH]c2ccccc12
nuclei count, normalised [1, 9]: 110%
nuclei count, normalised [1, 14]: 101%
p53-positive nuclei, normalised [2, 19]: -0.0398% (inactive)
p53-positive nuclei, normalised [2, 24]: 2.53%

CCc1cc2c(cc1CC)CC(NCC(O)c1ccc(O)c3[nH]c(=O)ccc13)C2 (stereo not drawn)
nuclei count, normalised [1, 9]: 112%
nuclei count, normalised [1, 14]: 110%
p53-positive nuclei, normalised [2, 19]: -0.298% (inactive)
p53-positive nuclei, normalised [2, 24]: -0.54%

CCCCC[C@H](O)/C=C/[C@H]1[C@H](O)CC(=O)[C@@H]1C/C=C\CCCC(=O)OC
nuclei count, normalised [1, 3]: 111%
nuclei count, normalised [1, 4]: 106%
p53-positive nuclei, normalised ([2]; concentration not given here): -0.0657% (inactive)
p53-positive nuclei, normalised [2, 5]: 0.249%

CCC(CC)(NC(=O)C(C)C)C(=O)NC(CCCN=C(N)N)C(=O)NC1(C(=O)NC(c2ccc(F)cc2)c2ccc(F)cc2)CCCC1 (stereo not drawn)
nuclei count, normalised [1, 9]: 107%
nuclei count, normalised [1, 14]: 102%
p53-positive nuclei, normalised [2, 19]: -0.0557% (inactive)
p53-positive nuclei, normalised [2, 24]: -0.115%

c1ccc(-c2nc3c(cnn3C3CCCCC3)[nH]2)c(Cn2cccn2)c1
nuclei count, normalised [1, 3]: 106%
nuclei count, normalised [1, 4]: 110%
p53-positive nuclei, normalised ([2]; concentration not given here): -0.0852% (inactive)
p53-positive nuclei, normalised [2, 5]: 0.144%

CC(/C=C/C(=O)NO)=C\[C@@H](C)C(=O)c1ccc(N(C)C)cc1
nuclei count, normalised [1, 3]: 53.4%
nuclei count, normalised [1, 4]: 27.6%
p53-positive nuclei, normalised ([2]; concentration not given here): 55.3% (active)
p53-positive nuclei, normalised [2, 5]: 61.3%

CC(C=CC(=O)NO)=CC(C)C(=O)c1ccc(N(C)C)cc1 (stereo not drawn)
nuclei count, normalised [1, 9]: 35.3%
nuclei count, normalised [1, 14]: 21.2%
p53-positive nuclei, normalised [2, 19]: 88.9% (active)
p53-positive nuclei, normalised [2, 24]: 74.9%

CN(C)c1ccc(C(=O)NCCCCCCC(=O)NO)cc1
nuclei count, normalised [1, 9]: 54.1%
nuclei count, normalised [1, 3]: 116%
nuclei count, normalised [1, 14]: 44.8%
nuclei count, normalised [1, 4]: 100%
p53-positive nuclei, normalised [2, 19]: 25% (inactive)
p53-positive nuclei, normalised ([2]; concentration not given here): 0.296% (inactive)
p53-positive nuclei, normalised [2, 24]: 45%
p53-positive nuclei, normalised [2, 5]: 0.159%

CN(C)c1ccc(C(=O)NCCCCCC(=O)NO)cc1
nuclei count, normalised [1, 3]: 110%
nuclei count, normalised [1, 4]: 106%
p53-positive nuclei, normalised ([2]; concentration not given here): 0.149% (inactive)
p53-positive nuclei, normalised [2, 5]: 0.257%

COC(=O)c1c(NC(=O)CC2SC(=N)NC2=O)sc(C)c1C (stereo not drawn)
nuclei count, normalised [1, 6]: 98.4%
nuclei count, normalised [1, 7]: 104%
nuclei count, normalised [1, 8]: 101%
nuclei count, normalised [1, 10]: 101%
nuclei count, normalised [1, 11]: 108%
nuclei count, normalised [1, 12]: 108%
nuclei count, normalised [1, 13]: 106%
nuclei count, normalised [1, 15]: 99.8%
p53-positive nuclei, normalised [2, 16]: -0.137% (inactive)
p53-positive nuclei, normalised [2, 17]: -0.126% (inactive)
p53-positive nuclei, normalised [2, 18]: -0.195% (inactive)
p53-positive nuclei, normalised [2, 20]: -0.114% (inactive)
p53-positive nuclei, normalised [2, 21]: -0.000422%
p53-positive nuclei, normalised [2, 22]: -0.116%
p53-positive nuclei, normalised [2, 23]: -0.00728%
p53-positive nuclei, normalised [2, 25]: -0.004%

C[C@]1(C(=O)Nc2ccc(F)nc2)CCCN1c1nc(Nc2cc(C3CC3)[nH]n2)c2cccn2n1
nuclei count, normalised [1, 9]: 46.1%
nuclei count, normalised [1, 14]: 30.3%
p53-positive nuclei, normalised [2, 19]: -0.488% (inactive)
p53-positive nuclei, normalised [2, 24]: -0.0691%

C=CC(=O)Nc1cccc(Oc2nc(Nc3ccc(N4CCN(C)CC4)cc3)ncc2Cl)c1
nuclei count, normalised [1, 9]: 64.1%
nuclei count, normalised [1, 14]: 64.3%
p53-positive nuclei, normalised [2, 19]: -0.197% (inactive)
p53-positive nuclei, normalised [2, 24]: -0.375%

CN1CCN(c2ccc(Nc3c4ccccc4nc4ccccc34)cc2)CC1
nuclei count, normalised ([1]; measured here: cell number at 24 h, Library stock concentration: 46 uM): 95.9%
nuclei count, normalised [1, 6]: 110%
nuclei count, normalised ([1]; measured here: cell number at 24 h, Library stock concentration: 278 uM): 90.1%
nuclei count, normalised [1, 7]: 95.8%
nuclei count, normalised ([1]; measured here: cell number at 24 h, Library stock concentration: 1.67 mM): 79.3%
nuclei count, normalised [1, 8]: 52.3%
nuclei count, normalised [1, 10]: 32.6% and 36.6%
nuclei count, normalised ([1]; measured here: cell number at 48 h, Library stock concentration: 46 uM): 96.2%
nuclei count, normalised [1, 11]: 109%
nuclei count, normalised ([1]; measured here: cell number at 48 h, Library stock concentration: 278 uM): 93.5%
nuclei count, normalised [1, 12]: 103%
nuclei count, normalised ([1]; measured here: cell number at 48 h, Library stock concentration: 1.67 mM): 81%
nuclei count, normalised [1, 13]: 48.7%
nuclei count, normalised [1, 15]: 18.8% and 22%
p53-positive nuclei, normalised ([2]; Library stock concentration: 46 uM): -0.136% (inactive)
p53-positive nuclei, normalised [2, 16]: -0.131% (inactive)
p53-positive nuclei, normalised ([2]; Library stock concentration: 278 uM): -0.255% (inactive)
p53-positive nuclei, normalised [2, 17]: -0.231% (inactive)
p53-positive nuclei, normalised ([2]; Library stock concentration: 1.67 mM): -0.00204% (inactive)
p53-positive nuclei, normalised [2, 18]: 5.16% (inactive)
p53-positive nuclei, normalised [2, 20]: 53.2% (active) and 55.4% (active)
p53-positive nuclei, normalised ([2]; measured here: p53 positive nuclei at 24 h, Library stock concentration: 46 uM): -0.145%
p53-positive nuclei, normalised [2, 21]: -0.0662%
p53-positive nuclei, normalised ([2]; measured here: p53 positive nuclei at 24 h, Library stock concentration: 278 uM): -0.137%
p53-positive nuclei, normalised [2, 22]: -0.059%
p53-positive nuclei, normalised ([2]; measured here: p53 positive nuclei at 24 h, Library stock concentration: 1.67 mM): 0.126%
p53-positive nuclei, normalised [2, 23]: 13.1%
p53-positive nuclei, normalised [2, 25]: 88.3% and 79.2%

CNC(=O)c1nn(C)c2c1C(C)(C)Cc1cnc(Nc3ccc(N4CCN(C)CC4)cc3)nc1-2
nuclei count, normalised [1, 9]: 62.7%
nuclei count, normalised [1, 14]: 44%
p53-positive nuclei, normalised [2, 19]: 0.155% (inactive)
p53-positive nuclei, normalised [2, 24]: 0.144%

O=C1CN(c2ncnc3sccc23)CCN1Cc1ccc(F)cc1
nuclei count, normalised [1, 3]: 108%
nuclei count, normalised [1, 4]: 111%
p53-positive nuclei, normalised ([2]; concentration not given here): -0.087% (inactive)
p53-positive nuclei, normalised [2, 5]: -0.23%

CC=CCC(C)C(O)C1C(=O)NC(CC)C(=O)N(C)CC(=O)N(C)C(CC(C)C)C(=O)NC(C(C)C)C(=O)N(C)C(CC(C)C)C(=O)NC(C)C(=O)NC(C)C(=O)N(C)C(CC(C)C)C(=O)N(C)C(CC(C)C)C(=O)N(C)C(C(C)C)C(=O)N1C (stereo not drawn)
nuclei count, normalised [1, 9]: 114% and 120%
nuclei count, normalised [1, 14]: 120% and 121%
p53-positive nuclei, normalised [2, 19]: -0.306% (inactive) and -0.666% (inactive)
p53-positive nuclei, normalised [2, 24]: -0.452% and -0.338%
